# Hits are enriched below; roughly 0.44% of the tested compounds scored in any of these assays.
# RmlCD inh mix: RmlC and RmlD coupled enzyme inhibitors, primary screen, biochemical, 384-well, compound mixtures, retest. AID 1532, 2009. 110,000 compounds, 0.39% hits. RmlC/RmlD coupled enzyme inhibition, 384-well mixture HTS. inhibition, % at 5.5 µM; in the data active = inhibition above about 30%, passing the limit was not always enough
# YopH PTP inh: YopH tyrosine phosphatase inhibitors, primary screen, biochemical, fluorescence Ex485/Em525; YopH tyrosine phosphatase [Yersinia enterocolitica]; inhibition, % (test concentration not listed); 140,000 compounds, 0.16% hits; AID 898, 2007; in the data active = inhibition above about 50%
# RmlCD fluor art: counter-screen for RmlC/RmlD inhibitors: fluorescence artifact, dose response, artefact control, biochemical. shares compounds with RmlCD inh mix. RmlC/RmlD assay fluorescence artifact counter-screen. calls only. 360 compounds, 96% hits; call rule not given here;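 also: compound alone with no enzyme and no substrates present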
# Numbers without * were called inactive; i = inactive; . = no result given; + = active, no number.
SMILES,RmlCD inh mix,YopH PTP inh,others
Cc1ccc2nc3c(cc(C#N)c(=O)n3-c3nccs3)c(=O)n2c1,107*,-23,RmlCD fluor art=+
CN1C(=O)/C(=C/c2ccccc2OCc2cccc(F)c2)NC1=S,8,3,
Cn1nc(C(=O)NCc2ccccn2)c2ccccc2c1=O,-8,-46,
COC(=O)[C@@](C)(O)C1(C(=O)SC(C)(C)C)CC1,-5,.,
COc1ccccc1C(=O)NCCCN1CCCC1=O,-11,3,
C/C(=N\NC(=O)Cc1cccc2ccccc12)c1ccncc1,.,-31,
Cn1cc(C(=O)c2ccc(Cl)cc2Cl)cc1C(=O)N/N=C(\N)COc1cccc(C(F)(F)F)c1,-3,-7,
COc1ccc(OC)c2[nH]c(C(=O)O)cc12,-15,-32,
Cc1ccc(C(=O)c2c(C)oc3c2C(=O)C(=O)c2ccccc2-3)cc1,-17,69*,
CC1(C)CC(=O)C(C(C2=C(O)CC(C)(C)CC2=O)c2ccc(Br)s2)C(=O)C1 (stereo not drawn),.,-34,
CCCc1c(C)c(C#N)c2nc3ccccc3n2c1NCCCN1CCOCC1,8,-26,
O=C(NCCN1C(=O)S/C(=C\c2cccs2)C1=O)c1ccc(=O)[nH]c1,.,0,
O=C(CSc1ccccc1[N+](=O)[O-])NC1CCS(=O)(=O)C1 (stereo not drawn),.,-5,
Cc1cccn2c(=O)c3cc(C#N)c(=N)n(CC4CCCO4)c3nc12 (stereo not drawn),.,-3,
c1ccc(-c2cn3c(n2)SCC3)cc1,0,-15,
O=C(NCCN1CCCCC1)c1ccc2c(c1)OCCO2,6,-59,
COc1ccc(-c2cc(C(F)(F)F)n3nc(C(=O)Nc4cc(C)on4)cc3n2)cc1OC,.,-28,
CC(=O)c1ccc(-c2nc3ccccc3n2C)o1,151*,-20,RmlCD fluor art=+
O=C(Nc1ccc(NC(=S)NC(=O)C(c2ccccc2)c2ccccc2)cc1)c1ccccc1,13,-36,
CCO[C@H]1OC(C(=O)Nc2ccccc2)=C[C@@H](C)[C@@H]1CCCO,-8,.,
C=CCOC(=O)C1=C(C)NC(=O)NC1/C=C/c1ccccc1 (stereo not drawn),1,-41,
CCCc1cc(=O)oc2c(CN3CCOCC3)c(O)ccc12,166,16,
CCOC(=O)CC(=O)CSc1nc2c(cc1C#N)CCC2,80*,2,RmlCD fluor art=+
O=C(OCC(=O)N1CCN(C(=O)c2ccco2)CC1)c1cc(-c2ccc(Cl)c(Cl)c2Cl)nc2ccccc12,-33,-12,
CCOC(=O)CC(=O)CSc1nc2c(c(-c3cccs3)c1C#N)CCC2,.,3,
SMILES,RmlCD inh mix,YopH PTP inh,others
O=C(NNC(=S)NC(=O)C12CC3CC(CC(C3)C1)C2)c1ccncc1,.,-3,
COc1cccc(C(=O)NC(Cc2ccccc2)c2ccc3c(c2)OCCCO3)c1 (stereo not drawn),8,3,
Cc1cc(C)cc(-n2cc[nH]c2=S)c1,.,-13,
COc1ccc2cc3cc(C(=O)NCCCN4CCOCC4)oc3nc2c1,43*,-33,RmlCD fluor art=+
Cc1cc(C)c2[nH]c(=O)c(=O)[nH]c2c1,-5,11,
CCN(CC)S(=O)(=O)c1ccc(OC)c(NC(=O)COc2ccc3c(C)cc(=O)oc3c2)c1,.,-20,
CCOC(=O)c1sc2nc(N3CCCC3)c3c(c2c1N)CC(C)(C)OC3,45*,-17,
COc1cc2c(cc1OC)-c1cc(OCCN3CCOCC3)nc(=O)n1CC2,61*,-57,RmlCD fluor art=+
O=c1oc2c(CN3CCOCC3)c(O)ccc2c2ccccc12,.,11,
Cc1cc(C)c(C)c(S(=O)(=O)NCc2ccc(C(=O)N3CCCCC3)cc2)c1C,-15,2,
Cc1ccc2c(c1)c1ncnc(N3CCC4(CC3)OCCO4)c1n2C,-28,-33,
CCOc1ccc(C2C(C#N)=C(N)SC(N)=C2C#N)cc1OC,-2,-32,
Cc1cccn2c(=O)c(C=Nc3ccc(Cl)cc3)c(NCCO)nc12,1,-33,
COC(=O)c1ccc(-c2cc(C(=O)O)c3cc4c(cc3n2)OCCO4)cc1,48*,-63,RmlCD fluor art=+
CCNc1cc2n(c(=O)n1)CCc1cc(OC)c(OC)cc1-2,17,-1,
COCCCNC(=O)CCCOc1ccccc1,-17,-16,
Cc1cc(C)c2c(n1)nn1c(NCCOCCO)cc(C)nc21,44*,-23,
O=c1c2ccccc2[se]n1-c1ccccc1,57*,-23,RmlCD fluor art=+
CCNc1nc(OC)nc(N2CCC(Cc3ccccc3)CC2)n1,.,-31,
CCN(CC)S(=O)(=O)c1cccc(C(=O)OCC(=O)c2ccc3c(c2)OCCO3)c1,.,-35,
COc1cccc(/C=N/NC(=O)c2cc3c(OC)cccc3[nH]2)c1O,.,-43,RmlCD fluor art=+
O=c1c2ccccc2nc(N2CCCC2)n1-c1ccccc1,13,4,
c1c2c(cc3sc(N4CCCCC4)nc13)OCO2,.,-52,
CCN(C(=O)CN1CCN(S(=O)(=O)c2ccccc2C(F)(F)F)CC1)c1c(N)n(Cc2ccccc2)c(=O)[nH]c1=O,.,-34,
Nc1ccc(-c2nc3c(Cl)c(N)ccc3[nH]2)cc1,116*,-11,RmlCD fluor art=+
SMILES,RmlCD inh mix,YopH PTP inh,others
O=C(O)C[C@H]1c2ccccc2S(=O)(=O)N1c1ccccc1,-8,.,
c1ccc2cc(-c3cc4ccccn4c3)ccc2c1,91*,-48,RmlCD fluor art=+
O=C(c1ccc(F)cc1)n1ccc(-c2cnc(-c3ccccc3)s2)n1,80*,-8,RmlCD fluor art=+
CC(=O)N1N=C(c2ccc3ccccc3c2)OC1(C)C,.,-15,
O=C(Oc1ccc2c3c(c(=O)oc2c1)CCC3)c1ccco1,187*,-26,RmlCD fluor art=+
Cc1cc(NCCCn2ccnc2)n2c(nc3ccccc32)c1C#N,85*,35,RmlCD fluor art=+
CC(C)OC(=O)c1c(N)n(CCCN2CCOCC2)c2nc3ccccc3nc12,38*,2,RmlCD fluor art=+
CCOC(=O)c1nn(-c2ccc(Cl)cc2)c2nc(-c3ccc(C)cc3)c(C#N)c(=O)n12,11,3,
CN(C)c1nc(SCc2ccc(Cl)cc2)nc2c1CCCC2,8,-11,
COc1cc(C2NC(=O)NC(C)=C2C(=O)OCc2ccccc2)ccc1O (stereo not drawn),17,.,
CCCCc1cc(=O)oc2c(CN(C)C)c(O)ccc12,72*,-30,RmlCD fluor art=+
COCCCNC(=O)CCCC(=O)NCCCOC,-9,55*,
COc1ccc(-c2oc3ccc(-c4cc(OC)c(OC)c(OC)c4)cc3c2-c2ccc(OC)cc2)cc1,-56,.,
COc1cc(=O)n(C)c2cc(N(C)C)ccc12,80*,26,RmlCD fluor art=+
COc1ccccc1C1CC(=O)NC(C)=C1C(=O)OCC(C)C (stereo not drawn),-12,-21,
COC(=O)Cc1c(C)c2ccc(OC(=O)c3ccco3)cc2oc1=O,+,-41,RmlCD fluor art=+
COc1ccc(-c2csc(NC(=O)C3COc4ccccc4O3)n2)cc1OC (stereo not drawn),-3,.,
COc1ccc2cc(CN(Cc3cccs3)Cc3nnnn3Cc3ccccc3)c(=O)[nH]c2c1,0,-10,
Cc1cc(C)nc(SCC(=O)Nc2sc3c(c2C#N)CCC(C)C3)n1 (stereo not drawn),-10,93*,
CCC12OC(=N)C(C#N)(C1C)C(C#N)(C#N)C(c1ccccc1)O2 (stereo not drawn),.,-13,
O=C(O)CCC(=O)Nc1ccc(Sc2ccc([N+](=O)[O-])cc2)cc1,.,-34,
O=C(CC(NC(=O)C(F)(F)F)c1ccccc1)Nc1nnc(CCc2ccccc2)s1 (stereo not drawn),.,0,

# Assay outcomes (PubChem)
